These results are taken from PubChem BioAssay (Tox21).

Experiment [1] is described as follows: qHTS assay to test for compound auto fluorescence at 535 nm (green) in HEK293 cells (AID 720680).
Experiment [2] can be described thus: qHTS assay to test for compound auto fluorescence at 460 nm (blue) in HEK293 cell free culture (AID 720681). In short, it runs like this:
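Compounds were added to cell-free DMEM with 10% FBS and fluorescence read directly. The blue channel used 405 nm excitation and 460 nm emission, with triamterene as the reference fluorophore.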

Experiment [3] can be described thus: qHTS assay to test for compound auto fluorescence at 535 nm (green) in HEK293 cell free culture (AID 720682). Summed up: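 Each library compound, or DMSO control, is added by pintool to medium alone, comprising DMEM and 10% FBS. Emission at 535 nm following 485 nm excitation is quantified against fluorescein.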
Experiment [4] is described as follows: qHTS assay to test for compound auto fluorescence at 590 nm (red) in HepG2 cell free culture (AID 720684). Summed up:
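Rose Bengal sodium served as the reference for red signal. Test compounds were dispensed into serum-containing MEM (10% FBS) without cells, and plates were read at 540/590 nm.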

Experiment [5] can be described thus: qHTS assay to test for compound auto fluorescence at 460 nm (blue) in HepG2 cell free culture (AID 720685). In short, it runs like this: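 Cell-free plates of MEM plus 10% FBS received 23 nL compound or DMSO vehicle; blue-channel (405/460 nm) intensity scored against triamterene as reference fluorophore.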
The nature of experiment [6]: qHTS assay to test for compound auto fluorescence at 535 nm (green) in HepG2 cell free culture (AID 720686).
Experiment [7] can be described thus: qHTS assay to test for compound auto fluorescence at 460 nm (blue) in HepG2 cells (AID 720687). In short, it runs like this:
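HepG2 cells in MEM with 10% FBS, attached overnight at 37 C, were exposed to compound or DMSO for 1 hr at 37 C, 5% CO2. Blue fluorescence was read at 405/460 nm, with triamterene as reference fluorophore.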

Experiment [8] can be described thus: qHTS assay to identify small molecule antagonists of the glucocorticoid receptor (GR) signaling pathway - cell viability counter screen (AID 720693). Note: nearly all actives have a fitted effect of over 55% in size.
Experiment [9] in a line: qHTS assay for identifying genotoxic compounds that show differential cytotoxicity against isogenic chicken DT40 cell lines with known DNA damage response pathways - wild type cell line (AID 743012). Note: nearly all actives have a fitted effect of over 60% in size. Note: potency is the fitted concentration of half-maximal effect. Summed up:
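CellTiter-Glo luminescence readout of viability in wild type DT40 cells after 40 h compound exposure at 37 C/5% CO2; 300 cells/well; reagent incubated 30 min at room temperature before reading.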

Experiment [10] can be described thus: qHTS assay for identifying genotoxic compounds that show differential cytotoxicity against isogenic chicken DT40 cell lines with known DNA damage response pathways - Rev3 mutant cell line (AID 743014). Note: nearly all actives have a fitted effect of over 55% in size. Note: potency is the fitted concentration of half-maximal effect.
Experiment [11] is described as follows: qHTS assay for identifying genotoxic compounds that show differential cytotoxicity against isogenic chicken DT40 cell lines with known DNA damage response pathways - Rad54/Ku70 mutant cell line (AID 743015). Note: nearly all actives have a fitted effect of over 60% in size. Note: potency is the fitted concentration of half-maximal effect.
Experiment [12] can be described thus: qHTS assay to identify small molecule antagonists of the androgen receptor (AR) signaling pathway - cell viability counter screen (AID 743033; note: nearly all actives have a fitted effect of over 45% in size).
The nature of experiment [13]: qHTS assay to identify small molecule antagonists of the androgen receptor (AR) signaling pathway using the MDA cell line - cell viability counter screen (AID 743041; note: nearly all actives have a fitted effect of over 45% in size). In short, it runs like this:
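Cytotoxicity counter screen: MDA-kb2 AR-luc cells, compound + R1881, 16 h, 37C, 0% CO2; CellTiter-Fluor added at 15.5 h, fluorescence read after 30 min.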

The target of experiment [14] is Glucocorticoid receptor (Homo sapiens) (UniProt P04150). In words: qHTS assay to identify small molecule agonists of the glucocorticoid receptor (GR) signaling pathway (AID 720691; active = well fitted activation curve with a large enough effect in the signal ratio in the repeat runs, not every such curve was filed as active; the % refers to the signal ratio). In short, it runs like this: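 HeLa GR-bla reporter line; cells pre-incubated 4 h, compound in DMSO 18 h at 37 C; LiveBLAzer B/G FRET substrate 2 h RT; fluorescence intensity read-out.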
Chain of Glucocorticoid receptor (Homo sapiens) (P04150 whole entry, looked up): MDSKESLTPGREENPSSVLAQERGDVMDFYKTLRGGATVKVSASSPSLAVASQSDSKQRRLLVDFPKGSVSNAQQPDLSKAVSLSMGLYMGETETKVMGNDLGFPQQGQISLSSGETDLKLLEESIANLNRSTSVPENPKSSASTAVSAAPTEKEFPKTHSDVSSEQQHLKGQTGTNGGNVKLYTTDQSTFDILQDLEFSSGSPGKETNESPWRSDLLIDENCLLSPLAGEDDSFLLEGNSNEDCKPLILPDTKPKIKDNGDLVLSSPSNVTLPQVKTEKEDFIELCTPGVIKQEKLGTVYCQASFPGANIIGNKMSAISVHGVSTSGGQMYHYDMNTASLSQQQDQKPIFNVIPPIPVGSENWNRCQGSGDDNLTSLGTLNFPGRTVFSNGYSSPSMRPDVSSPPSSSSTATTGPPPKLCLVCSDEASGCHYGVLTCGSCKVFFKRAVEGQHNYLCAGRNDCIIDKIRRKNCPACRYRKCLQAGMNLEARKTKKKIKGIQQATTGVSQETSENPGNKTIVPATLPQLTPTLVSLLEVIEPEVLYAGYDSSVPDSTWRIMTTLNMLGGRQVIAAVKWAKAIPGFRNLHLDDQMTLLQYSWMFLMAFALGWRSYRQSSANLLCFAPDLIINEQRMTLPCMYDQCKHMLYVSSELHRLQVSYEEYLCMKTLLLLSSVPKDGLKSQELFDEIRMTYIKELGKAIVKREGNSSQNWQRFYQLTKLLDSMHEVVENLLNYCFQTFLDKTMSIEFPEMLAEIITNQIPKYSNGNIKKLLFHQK

Experiment [15] shares this target. In words: qHTS assay to identify small molecule antagonists of the glucocorticoid receptor (GR) signaling pathway (AID 720692; active = well fitted inhibition curve with a large enough effect in the signal ratio in the repeat runs, not every such curve was filed as active; the % refers to the signal ratio). In short, it runs like this: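 Read-out: beta-lactamase FRET substrate fluorescence, 2 h at room temperature, in HeLa cells stably carrying a GRE-driven bla reporter. Compounds were co-incubated with 5 nM dexamethasone agonist (final) for 18 h at 37 C.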

Experiment [16] deals with Androgen receptor (Homo sapiens) (UniProt P10275). In words: qHTS assay to identify small molecule antagonists of the androgen receptor (AR) signaling pathway (AID 743035; active = well fitted inhibition curve with a large enough effect in the signal ratio in the repeat runs, not every such curve was filed as active; the % refers to the signal ratio). Summed up: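 AR-bla HEK293 reporter cells; 4 h settle at 37C/5% CO2; compound + R1881 agonist, 16 h at 37C; LiveBLAzer B/G FRET substrate 2 h RT; fluorescence intensity read. qHTS format.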
Chain of Androgen receptor (Homo sapiens) (P10275 whole entry, looked up): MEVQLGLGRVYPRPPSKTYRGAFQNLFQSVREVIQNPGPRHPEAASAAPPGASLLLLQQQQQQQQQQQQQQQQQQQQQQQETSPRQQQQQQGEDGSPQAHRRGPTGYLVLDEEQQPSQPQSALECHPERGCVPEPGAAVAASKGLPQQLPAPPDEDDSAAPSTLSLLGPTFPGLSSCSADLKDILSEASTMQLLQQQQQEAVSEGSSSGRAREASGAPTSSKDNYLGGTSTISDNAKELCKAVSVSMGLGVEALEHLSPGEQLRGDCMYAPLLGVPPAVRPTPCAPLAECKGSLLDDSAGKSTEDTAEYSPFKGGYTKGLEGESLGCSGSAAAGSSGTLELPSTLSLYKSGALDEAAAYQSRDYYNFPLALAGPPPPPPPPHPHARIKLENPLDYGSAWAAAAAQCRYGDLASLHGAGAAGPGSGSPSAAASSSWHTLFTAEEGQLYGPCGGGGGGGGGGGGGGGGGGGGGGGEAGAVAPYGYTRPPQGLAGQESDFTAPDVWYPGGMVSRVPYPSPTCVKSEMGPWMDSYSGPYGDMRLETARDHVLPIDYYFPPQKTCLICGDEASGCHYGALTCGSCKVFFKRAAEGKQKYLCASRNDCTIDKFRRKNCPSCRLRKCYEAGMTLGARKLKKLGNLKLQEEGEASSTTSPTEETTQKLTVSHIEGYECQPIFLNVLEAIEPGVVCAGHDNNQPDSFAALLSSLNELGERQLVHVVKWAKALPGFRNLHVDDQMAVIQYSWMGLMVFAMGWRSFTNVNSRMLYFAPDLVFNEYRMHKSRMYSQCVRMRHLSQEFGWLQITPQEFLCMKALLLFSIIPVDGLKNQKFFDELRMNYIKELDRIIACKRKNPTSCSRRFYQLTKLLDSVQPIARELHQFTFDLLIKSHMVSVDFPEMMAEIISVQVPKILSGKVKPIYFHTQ
The target is the same in experiment [17]. Put plainly: qHTS assay to identify small molecule agonists of the androgen receptor (AR) signaling pathway (AID 743036; active = well fitted activation curve with a large enough effect in the signal ratio in the repeat runs, with a control signal flat, not every such curve was filed as active; the % refers to the signal ratio). Summed up:
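Following a 4 h settling period, AR-UAS-bla HEK293 cells were dosed with compounds for 16 h at 37C. A 2 h room-temperature incubation with LiveBLAzer B/G FRET substrate preceded the fluorescence measurement.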

The target is the same in experiment [18]. In words: qHTS assay to identify small molecule agonists of the androgen receptor (AR) signaling pathway using the MDA cell line (AID 743040; note: nearly all actives have a fitted effect of over 20% in size). In short, it runs like this:
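Luciferase read-out, ONE-Glo, 30 min RT. Cells: MDA-kb2 AR-luc, MMTV promoter with AR and GR response elements. Compound exposure 16 h, 37C, 0% CO2, after 5 h pre-incubation. qHTS agonist mode.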

Experiment [19] has the same target. In words: qHTS assay to identify small molecule antagonists of the androgen receptor (AR) signaling pathway using the MDA cell line (AID 743042; note: nearly all actives have a fitted effect of over 55% in size). Summed up: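 MDA-kb2 breast carcinoma cells carrying MMTV-luciferase (AR/GR responsive) were co-treated with compounds and the agonist R1881 for 16 h at 37C. Inhibition read as ONE-Glo luminescence; CellTiter-Fluor fluorescence measured in parallel for cytotoxicity.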

Values without a mark were called inactive. Results filed as inconclusive are left out. Active and inactive are the calls of the source. Unless noted, calls come from the whole dose curve; as a rule, active = well fitted curve in the direction sought with a large enough effect in the repeat runs; inconclusive = weak or mixed curves; inactive = no such curve, though single readings can be large; an effect the other way counts as inactive or inconclusive.

Regarding `CCN1CCC[C@H]1CNC(=O)c1c(O)c(Cl)cc(Cl)c1OC`, the result in experiment [1], in experiment [2], in experiment [3], in experiment [4], in [5] and in experiment [6] was inactive. Further, the compound was classed as inactive in [7] and in [8]. The Potency result in experiment [9], in [10], in [11], in experiment [12] and in experiment [13] was “inactive” throughout.

Take `N[C@@H](C(=O)N[C@@H]1C(=O)N2C(C(=O)O)=C(Cl)CS[C@H]12)c1ccccc1`: the result in [1], in [2], in experiment [3], in experiment [4], in experiment [5] and in experiment [6] was inactive. In addition, the compound was called inactive in [7] and in experiment [8]. Besides, the Potency result in [14], in experiment [9], in experiment [10], in experiment [11], in experiment [12] and in experiment [13] was “inactive” throughout.

Turning to `CN1C(=O)N(C)C(O)C1O` (stereo not drawn), the compound was called inactive in experiment [1], in experiment [2], in experiment [3], in experiment [4], in experiment [5] and in experiment [6]. Further, the outcome in [7] and in [8] was inactive. Moreover, the Potency result in experiment [14], in experiment [15], in [9], in [10], in experiment [11] and in experiment [12] was “inactive” in each case. For the same compound, the Potency result in experiment [13] was “inactive”.

Consider `COC(=O)c1ccc(C)cc1C1=NC(C)(C(C)C)C(=O)N1` (stereo not drawn), for which the call in [1], in experiment [2], in [3], in experiment [4], in [5] and in experiment [6] was inactive. Also, the result in experiment [7] and in experiment [8] was inactive. Moreover, the Potency entry in experiment [14], in experiment [15], in experiment [9], in experiment [10], in experiment [11] and in experiment [12] was “inactive” in each case. The Potency entry in [13] was “inactive”.

As for `NS(=O)(=O)c1cc2c(cc1Cl)NC(C1CC3C=CC1C3)NS2(=O)=O` (stereo not drawn), the compound was classed as inactive in experiment [1], in experiment [2], in [3], in [4], in experiment [5] and in experiment [6]. Further, the outcome in experiment [7], in [8], in [16] and in [17] was inactive. The Potency entry in [14], in [15], in experiment [9], in experiment [10], in [18] and in [13] was “inactive” in each case. For the same compound, in [19], the Potency result was “inactive”.

With `Cc1cc2c(cc1S(N)(=O)=O)S(=O)(=O)CCC2`, the compound was classed as inactive in [1], in experiment [2], in experiment [3], in experiment [4], in experiment [5] and in [6]. In addition, the outcome in experiment [7] and in [8] was inactive. The Potency entry in experiment [14], in experiment [15], in experiment [9], in [10], in [11] and in experiment [13] was “inactive” each time.

For the compound `COc1ccc(CCN(C)CCCC(C#N)(c2cc(OC)c(OC)c(OC)c2)C(C)C)cc1OC` (stereo not drawn), the outcome in experiment [1], in [2], in experiment [3], in experiment [4], in experiment [5] and in experiment [6] was inactive. For the same compound, the outcome in [7] and in experiment [8] was inactive. Also, the Potency result in experiment [14], in experiment [15], in experiment [12] and in experiment [13] was “inactive” each time. Moreover, the results for the Potency in experiment [9], in experiment [10] and in experiment [11] were 16.8 µM (active), 29.8 µM (active) and 29.8 µM (active), respectively.

With `CCc1ccc(O)c(OC)c1`, the call in [1], in experiment [2], in [3], in experiment [4], in experiment [5] and in [6] was inactive. Also, the compound was classed as inactive in experiment [7] and in [8]. Besides, the Potency result in experiment [14], in [15], in experiment [9], in experiment [10], in experiment [11] and in experiment [12] was “inactive” in each case. For the same compound, in experiment [13], the Potency result is “inactive”.
